# PubChem BioAssay (Tox21)
# Several values for one entry are separate records, joined by “and”; a condition that tells them apart may be missing. Equal entries are not always repeated. Inconclusive results are not listed. A call without a number means that no potency is given here. Some structures have more than one record in an assay (separate samples or runs), and their calls can disagree. Activity calls are given as the source filed them. Calls follow the shape of the dose curve; as a rule, active = well fitted curve in the direction sought with a large enough effect in the repeat runs; inconclusive = weak or mixed curves; inactive = no such curve, though single readings can be large; an effect the other way counts as inactive or inconclusive.
# How the values were obtained:
# [1] = Human pregnane X receptor (PXR) small molecule agonists, qHTS cell viability counter screen (AID 1346977); also: nearly all actives have a fitted effect of over 50% in size
# Outline: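 Measures live-cell protease fluorescence (CellTiter-Fluor) in PXR-Luc HepG2 cells treated 24hr with compounds at 37C. Cells had 5hr to attach before pin transfer of DMSO solutions.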
# [2] = Caspase-3/7 induction in HepG2 cells by small molecules, qHTS assay (AID 1346978); also: nearly all actives have a fitted effect of over 15% in size
# Outline: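 Caspase-3/7 induction was measured by Caspase-Glo 3/7 luminescence (30 min, room temperature) after a 17 hr compound exposure of wild-type HepG2 cells seeded at 2,000 per well and pre-incubated 5 hr.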
# [3] = Caspase-3/7 induction in CHO-K1 cells by small molecules, qHTS cell viability counter screen (AID 1346979); also: nearly all actives have a fitted effect of over 35% in size
# Outline: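 In the same wells as the caspase read, viability of compound-treated wild-type CHO-K1 cells was assessed using CellTiter-Fluor, added after 16hr at 37C and measured by fluorescence following 1hr further incubation.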
# [4] = Caspase-3/7 induction in CHO-K1 cells by small molecules, qHTS assay (AID 1346980); also: nearly all actives have a fitted effect of over 15% in size
# Outline: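 Luminescent Caspase-Glo 3/7 read (30min, room temperature) quantified apoptosis induction. Cells were wild-type CHO-K1, treated with compound for 17hr at 37 C and 5% CO2.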
# [5] = Caspase-3/7 induction in HepG2 cells by small molecules, qHTS cell viability counter screen (AID 1346981); also: series mostly up to about 92 µM; nearly all actives have a fitted effect of over 30% in size
# Outline: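 In this quantitative HTS counter screen, compounds delivered in DMSO were left on unmodified HepG2 cells for 16 hr at 37 C. Viability was then determined fluorometrically with CellTiter-Fluor, in parallel with caspase-3/7 induction in the same wells.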
# [6] = target: Nuclear receptor subfamily 1 group I member 2 (Homo sapiens) (UniProt O75469); assay: Human pregnane X receptor (PXR) small molecule agonists, qHTS assay (AID 1346982); also: nearly all actives have a fitted effect of over 35% in size; also: potency is read from the fitted curve at half-maximal effect
# Outline: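 Reporter HepG2 cells expressing PXR-Luc are cultured in charcoal-stripped FBS (5%), treated with compounds for 24 hr at 37 C, and assayed by ONE-Glo luminescence after 30 min at room temperature.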
# [7] = target: Cytochrome P450 2D6 (Homo sapiens) (UniProt P10635); assay: Cytochrome P450 Family 2 Subfamily D Member 6 (CYP2D6) small molecule antagonists: luciferase reporter qHTS assay (AID 1671196); also: nearly all actives have a fitted effect of over 50% in size; also: potency is read from the fitted curve at half-maximal effect
# Outline: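 Test chemicals meet CYP2D6 plus proluciferin substrate (10 min, RT); NADPH regenerating solution then drives turnover for 1 h. Detection reagent halts the reaction; luminescence measured after 20 min.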
# [8] = target: Cytochrome P450 2C19 (Homo sapiens) (UniProt P33261); assay: Cytochrome P450 Family 2 Subfamily C Member 19 (CYP2C19) small molecule antagonists: luciferase reporter qHTS assay (AID 1671197); also: nearly all actives have a fitted effect of over 65% in size; also: potency is read from the fitted curve at half-maximal effect
# Outline: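 Luminescent readout of CYP2C19 activity: luciferin product detected 20 min after adding detection reagent. Before that, compound and enzyme-substrate mix preincubated 10 min at room temperature; NADPH-regenerating system started a 1 h, 37C reaction. Ketoconazole as positive control.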
# [9] = target: Cytochrome P450 1A2 (Homo sapiens) (UniProt P05177); assay: Cytochrome P450 Family 1 Subfamily A Member 2 (CYP1A2) small molecule antagonists: luciferase reporter qHTS assay (AID 1671199); also: nearly all actives have a fitted effect of over 50% in size; also: potency is read from the fitted curve at half-maximal effect
# Outline: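 Steps: enzyme-substrate mix dispensed; test compounds and furafylline control pinned in; 10 min room temperature; NADPH regeneration solution added, 1 h; reaction stopped with luciferin detection reagent; luminescence read after 20 min.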
# [10] = target: Voltage-gated inwardly rectifying potassium channel KCNH2 (Homo sapiens) (UniProt Q12809); assay: Human Ether-a-go-go-Related Gene (hERG) channel small molecule antagonists: fluorescence cell-based qHTS assay (AID 1671200); also: nearly all actives have a fitted effect of over 50% in size; also: potency is read from the fitted curve at half-maximal effect
# Outline: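 Quantitative HTS in hERG-U2OS cells: thallium entry through the channel reports activity, read as continuous 480/540 nm fluorescence over 2 min after stimulus addition.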
# [11] = target: Cytochrome P450 3A4 (Homo sapiens) (UniProt P08684); assay: Cytochrome P450 Family 3 Subfamily A Member 4 (CYP3A4) small molecule antagonists: luciferase reporter qHTS assay (AID 1671201); also: nearly all actives have a fitted effect of over 50% in size; also: potency is read from the fitted curve at half-maximal effect
# Outline: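 Inhibition of CYP3A4 is measured as loss of light: the enzyme converts a proluciferin substrate to luciferin, detected luminescently. Reaction ran 1 h at room temperature with NADPH regeneration after a 10 min compound preincubation.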
# [12] = target: Cytochrome P450 2C9 (Homo sapiens) (UniProt P11712); assay: Cytochrome P450 Family 2 Subfamily C Member 9 (CYP2C9) small molecule antagonists: luciferase reporter qHTS assay (AID 1671198); also: nearly all actives have a fitted effect of over 50% in size; also: potency is read from the fitted curve at half-maximal effect
# Outline: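 Enzyme-substrate mix preincubated with compound 10 min at room temperature; reaction started with NADPH regeneration solution, 1 h 37C. Luminescent luciferin product read after 20 min detection reagent.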
# [13] = target: Nuclear receptor subfamily 1 group I member 2 (Rattus norvegicus) (UniProt Q9R1A7); assay: Rat pregnane X receptor (rPXR) activation by small molecules, qHTS assay (AID 1346983); conditions: rPXR luciferase reporter cells, One-Glo luminescence, 24 h; stronger effect = higher value; also: nearly all actives have a fitted effect of over 20% in size
# Outline: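 Luminescent readout (One-Glo luciferase, 30 min room temperature) followed 24 hr compound treatment at 37 C of rPXR cells plated 2,000 per well and preincubated 5hr; qHTS format with compounds delivered in DMSO.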
# [14] = target: Nuclear receptor subfamily 1 group I member 2 (Homo sapiens) (UniProt O75469); assay: CYP3A4 induction through human pregnane X receptor (PXR) by small molecules, qHTS assay (AID 1346984); also: nearly all actives have a fitted effect of over 40% in size
# Outline: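 Induction measured in HepG2-based DPX-2 cells co-expressing human PXR and a CYP3A4 promoter-driven luciferase. After a 24-hour compound exposure, cells received CYP3A4 luciferin substrate at 3uM final for 3 hours, and light output was then recorded.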
# [15] = target: Nuclear receptor subfamily 1 group I member 2 (Homo sapiens) (UniProt O75469); assay: Human pregnane X receptor (PXR) activation by small molecules, qHTS assay (AID 1346985); also: nearly all actives have a fitted effect of over 40% in size
# Outline: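 DPX-2 cells (HepG2 co-transfected with a PXR response element and a CYP3A4-promoter luciferase construct) were seeded at 2,000 per well, rested 5 hr at 37C, then exposed to DMSO-dissolved compounds for 24 hr. Activation was read as luciferase luminescence.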
# Sequence of Nuclear receptor subfamily 1 group I member 2 (Homo sapiens) (O75469 whole entry, looked up): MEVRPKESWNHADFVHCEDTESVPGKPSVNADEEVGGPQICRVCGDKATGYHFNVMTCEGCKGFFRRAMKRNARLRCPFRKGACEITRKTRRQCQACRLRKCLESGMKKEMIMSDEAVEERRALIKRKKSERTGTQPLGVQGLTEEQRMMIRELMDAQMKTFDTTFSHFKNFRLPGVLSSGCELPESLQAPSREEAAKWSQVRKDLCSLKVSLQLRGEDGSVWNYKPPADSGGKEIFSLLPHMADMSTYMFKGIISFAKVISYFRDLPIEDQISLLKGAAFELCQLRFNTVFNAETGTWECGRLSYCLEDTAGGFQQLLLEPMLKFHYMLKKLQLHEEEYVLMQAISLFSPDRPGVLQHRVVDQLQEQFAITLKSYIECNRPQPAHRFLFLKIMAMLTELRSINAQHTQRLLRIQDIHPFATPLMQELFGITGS
# Sequence of Cytochrome P450 3A4 (Homo sapiens) (P08684 whole entry, looked up): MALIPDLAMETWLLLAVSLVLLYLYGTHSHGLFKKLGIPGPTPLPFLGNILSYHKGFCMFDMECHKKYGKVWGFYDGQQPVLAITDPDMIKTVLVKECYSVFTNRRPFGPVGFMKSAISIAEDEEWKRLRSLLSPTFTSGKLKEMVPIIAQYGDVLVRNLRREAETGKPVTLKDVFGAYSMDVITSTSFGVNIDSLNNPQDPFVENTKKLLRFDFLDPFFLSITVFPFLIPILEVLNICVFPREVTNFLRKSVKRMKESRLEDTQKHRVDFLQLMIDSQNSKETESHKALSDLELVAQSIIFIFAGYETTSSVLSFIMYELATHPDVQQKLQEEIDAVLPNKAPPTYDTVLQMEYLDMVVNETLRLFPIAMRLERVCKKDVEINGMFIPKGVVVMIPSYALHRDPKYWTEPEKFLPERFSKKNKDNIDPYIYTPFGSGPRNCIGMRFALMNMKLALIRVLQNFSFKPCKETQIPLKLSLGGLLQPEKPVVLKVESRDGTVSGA
# Sequence of Voltage-gated inwardly rectifying potassium channel KCNH2 (Homo sapiens) (Q12809 whole entry, looked up): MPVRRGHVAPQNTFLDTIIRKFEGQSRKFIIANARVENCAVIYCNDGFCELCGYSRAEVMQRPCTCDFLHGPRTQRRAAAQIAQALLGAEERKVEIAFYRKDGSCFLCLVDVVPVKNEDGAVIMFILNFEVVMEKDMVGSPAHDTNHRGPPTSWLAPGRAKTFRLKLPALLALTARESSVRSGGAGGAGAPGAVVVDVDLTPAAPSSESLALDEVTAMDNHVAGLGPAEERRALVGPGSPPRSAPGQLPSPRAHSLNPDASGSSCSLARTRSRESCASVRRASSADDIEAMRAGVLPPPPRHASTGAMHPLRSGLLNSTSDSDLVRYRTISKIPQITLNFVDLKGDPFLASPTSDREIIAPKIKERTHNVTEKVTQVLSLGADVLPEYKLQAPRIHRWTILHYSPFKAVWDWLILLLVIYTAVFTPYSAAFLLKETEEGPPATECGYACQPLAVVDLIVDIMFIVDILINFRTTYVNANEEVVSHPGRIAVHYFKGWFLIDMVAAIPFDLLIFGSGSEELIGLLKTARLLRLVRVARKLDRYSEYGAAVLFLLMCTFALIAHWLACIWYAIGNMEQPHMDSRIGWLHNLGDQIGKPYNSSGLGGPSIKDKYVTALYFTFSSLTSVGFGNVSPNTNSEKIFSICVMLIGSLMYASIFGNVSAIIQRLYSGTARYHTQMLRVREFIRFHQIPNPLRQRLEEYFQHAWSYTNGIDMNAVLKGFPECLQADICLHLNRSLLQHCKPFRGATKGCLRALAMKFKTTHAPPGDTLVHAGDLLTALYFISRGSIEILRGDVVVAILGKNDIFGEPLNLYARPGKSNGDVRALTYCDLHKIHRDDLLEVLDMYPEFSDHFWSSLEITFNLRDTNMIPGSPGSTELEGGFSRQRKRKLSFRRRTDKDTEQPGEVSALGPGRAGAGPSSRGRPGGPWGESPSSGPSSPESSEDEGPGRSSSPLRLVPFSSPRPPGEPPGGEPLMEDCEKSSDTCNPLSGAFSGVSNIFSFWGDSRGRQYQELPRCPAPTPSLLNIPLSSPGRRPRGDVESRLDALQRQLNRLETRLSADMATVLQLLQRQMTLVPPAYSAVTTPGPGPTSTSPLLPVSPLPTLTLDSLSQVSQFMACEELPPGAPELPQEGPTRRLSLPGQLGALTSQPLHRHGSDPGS
# Sequence of Nuclear receptor subfamily 1 group I member 2 (Rattus norvegicus) (Q9R1A7 whole entry, looked up): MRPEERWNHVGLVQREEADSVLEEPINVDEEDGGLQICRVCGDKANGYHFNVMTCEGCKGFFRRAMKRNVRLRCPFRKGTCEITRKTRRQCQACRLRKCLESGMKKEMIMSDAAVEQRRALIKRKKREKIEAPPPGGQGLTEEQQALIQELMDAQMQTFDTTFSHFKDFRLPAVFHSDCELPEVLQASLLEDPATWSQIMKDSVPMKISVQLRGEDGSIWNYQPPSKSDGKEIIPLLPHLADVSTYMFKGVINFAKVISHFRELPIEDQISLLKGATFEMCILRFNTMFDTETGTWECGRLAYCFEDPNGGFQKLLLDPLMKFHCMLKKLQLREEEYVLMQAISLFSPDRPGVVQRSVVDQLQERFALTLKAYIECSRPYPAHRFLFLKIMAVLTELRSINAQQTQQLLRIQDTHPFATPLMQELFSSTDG
# Sequence of Cytochrome P450 2D6 (Homo sapiens) (P10635 whole entry, looked up): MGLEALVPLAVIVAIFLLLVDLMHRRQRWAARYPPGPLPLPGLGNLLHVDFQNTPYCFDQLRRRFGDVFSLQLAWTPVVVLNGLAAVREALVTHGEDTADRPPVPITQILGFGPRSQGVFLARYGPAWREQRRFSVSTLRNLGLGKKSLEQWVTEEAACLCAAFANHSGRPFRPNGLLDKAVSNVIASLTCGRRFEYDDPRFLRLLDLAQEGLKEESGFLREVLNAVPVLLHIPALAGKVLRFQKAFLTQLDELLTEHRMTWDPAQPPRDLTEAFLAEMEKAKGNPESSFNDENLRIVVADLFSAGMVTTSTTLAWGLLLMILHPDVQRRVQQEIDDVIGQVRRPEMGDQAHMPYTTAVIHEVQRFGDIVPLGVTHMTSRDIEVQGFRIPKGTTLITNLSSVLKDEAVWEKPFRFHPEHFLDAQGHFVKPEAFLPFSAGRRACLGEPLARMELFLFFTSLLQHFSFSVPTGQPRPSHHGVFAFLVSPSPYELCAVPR
# Sequence of Cytochrome P450 2C19 (Homo sapiens) (P33261 whole entry, looked up): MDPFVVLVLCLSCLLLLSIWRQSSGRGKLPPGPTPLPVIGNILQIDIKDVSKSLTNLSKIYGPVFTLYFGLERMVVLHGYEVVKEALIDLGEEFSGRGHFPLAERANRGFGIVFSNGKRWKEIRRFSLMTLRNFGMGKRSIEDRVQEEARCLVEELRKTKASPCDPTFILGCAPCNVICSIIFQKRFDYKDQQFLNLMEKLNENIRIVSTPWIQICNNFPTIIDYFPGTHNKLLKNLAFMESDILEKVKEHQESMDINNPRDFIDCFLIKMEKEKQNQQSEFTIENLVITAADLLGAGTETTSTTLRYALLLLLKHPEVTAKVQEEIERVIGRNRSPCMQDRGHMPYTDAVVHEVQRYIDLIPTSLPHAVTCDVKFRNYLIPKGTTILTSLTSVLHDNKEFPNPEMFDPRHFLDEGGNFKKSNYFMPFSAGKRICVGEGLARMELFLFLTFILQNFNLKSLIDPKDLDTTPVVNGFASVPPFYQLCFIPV
# Sequence of Cytochrome P450 1A2 (Homo sapiens) (P05177 whole entry, looked up): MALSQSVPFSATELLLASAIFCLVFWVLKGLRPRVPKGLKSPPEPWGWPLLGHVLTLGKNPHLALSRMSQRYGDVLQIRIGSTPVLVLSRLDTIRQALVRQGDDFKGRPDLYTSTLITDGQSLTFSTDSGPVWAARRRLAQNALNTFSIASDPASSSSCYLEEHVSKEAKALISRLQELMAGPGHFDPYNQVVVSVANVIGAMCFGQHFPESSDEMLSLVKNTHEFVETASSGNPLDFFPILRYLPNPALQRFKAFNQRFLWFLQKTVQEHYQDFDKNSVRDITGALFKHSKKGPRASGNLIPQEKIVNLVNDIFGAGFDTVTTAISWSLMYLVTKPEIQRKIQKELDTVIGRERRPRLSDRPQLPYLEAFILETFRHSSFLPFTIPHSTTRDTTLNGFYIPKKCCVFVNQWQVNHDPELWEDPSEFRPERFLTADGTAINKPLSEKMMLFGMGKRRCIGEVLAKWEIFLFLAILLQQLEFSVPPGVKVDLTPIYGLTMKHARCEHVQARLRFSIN
# Sequence of Cytochrome P450 2C9 (Homo sapiens) (P11712 whole entry, looked up): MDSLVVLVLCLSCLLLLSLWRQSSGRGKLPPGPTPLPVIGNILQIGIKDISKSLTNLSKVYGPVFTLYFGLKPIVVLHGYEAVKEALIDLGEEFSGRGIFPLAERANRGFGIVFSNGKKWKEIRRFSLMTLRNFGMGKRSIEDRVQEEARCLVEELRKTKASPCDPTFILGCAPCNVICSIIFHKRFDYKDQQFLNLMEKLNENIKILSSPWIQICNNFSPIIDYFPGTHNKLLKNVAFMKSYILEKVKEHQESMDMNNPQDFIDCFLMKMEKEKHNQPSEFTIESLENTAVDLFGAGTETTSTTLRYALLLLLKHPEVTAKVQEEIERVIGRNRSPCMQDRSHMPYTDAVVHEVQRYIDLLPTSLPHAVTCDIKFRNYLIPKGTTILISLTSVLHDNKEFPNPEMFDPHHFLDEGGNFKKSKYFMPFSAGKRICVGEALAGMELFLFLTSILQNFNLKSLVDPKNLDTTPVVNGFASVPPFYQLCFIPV
SMILES,Potency [1],Potency [2],Potency [3],outcome [4],Potency [5],Potency [6],Potency [7],Potency [8],Potency [9],Potency [10],Potency [11],Potency [12],max activation [13],Potency [14],outcome [15]
CSc1ccc(Cl)cc1,inactive,inactive,inactive,inactive,inactive,inactive,inactive,inactive,inactive,inactive,inactive,–,–,–,–
C=CC[N+](C)(C)CC=C,inactive,inactive,inactive,inactive,inactive,54.9 µM (active) and inactive,inactive,56.8 µM (active) and inactive,inactive,inactive,inactive,inactive,–,–,–
COc1ccc(C)cc1N,inactive,inactive,inactive,inactive,inactive,inactive,24.3 µM (active) and 25.2 µM (active),38.6 µM (active) and 35.6 µM (active),28.3 µM (active),inactive,6.86 µM (active) and 20 µM (active),–,–,–,–
CCCCCCC=O,inactive,inactive,inactive,inactive,inactive,inactive,inactive and 17.8 µM (active),40.8 µM (active) and 39.9 µM (active),inactive,inactive,inactive,–,–,–,–
COC(=O)c1cccnc1,inactive,inactive,inactive,inactive,inactive,inactive,inactive,inactive,inactive,inactive,inactive,inactive,-1.84% (inactive),inactive,inactive
O=C(O)c1ccc(S(=O)(=O)N(Cl)Cl)cc1,inactive,inactive,inactive,inactive,inactive,inactive,35.8 µM (active) and inactive,inactive,inactive,–,inactive,inactive,4.13% (inactive),inactive,inactive
C[C@]12CC[C@@H]3c4ccc(O)cc4CC[C@H]3[C@@H]1C[C@@H](O)[C@@H]2O,inactive,inactive,inactive,inactive,inactive,inactive,inactive,inactive,31.7 µM (active) and inactive,inactive,inactive,inactive,-0.315% (inactive),inactive,inactive
CC(C)=CCl,inactive,inactive,inactive,inactive,inactive,inactive,10.1 µM (active) and inactive,inactive,inactive,inactive,inactive,–,–,–,–
CCOCC(=O)O,inactive,inactive,inactive,inactive,inactive,inactive,32.4 µM (active) and 31.7 µM (active),inactive,inactive,inactive,inactive,–,–,–,–
CC1(C)NC(=O)NC1=O,inactive,inactive,inactive,inactive,inactive,inactive,inactive,inactive,35.8 µM (active),inactive,inactive,inactive,–,–,–
CC(O)CC(C)(C)O (centres undefined),inactive,inactive,inactive,inactive,inactive,inactive,inactive,inactive,inactive,–,inactive,inactive,–,–,–
O=C(O)c1cc2ccccc2cc1O,inactive,inactive,inactive,inactive,inactive,54.1 µM (active),inactive,35.3 µM (active) and 79.6 µM (active),39.9 µM (active),inactive,inactive,–,–,–,–
CCCCCCCCCCCCCCCC(=O)OC(C)C,inactive,inactive,inactive,inactive,inactive,inactive,inactive,inactive,inactive,inactive,inactive,–,-0.875% (inactive),inactive,inactive
C=CC(C)CCCC(C)(C)O (centres undefined),inactive,inactive,inactive,inactive,inactive,inactive,31.7 µM (active),inactive,39.8 µM (active),43.6 µM (active) and inactive,inactive,–,–,–,–
O=C(O)c1ccccc1C(=O)O,inactive,inactive,inactive,inactive,inactive,inactive,inactive,41.2 µM (active) and 82.1 µM (active),–,inactive,inactive,inactive,–,–,–
O=C(OCC1CCC2OC2C1)C1CCC2OC2C1 (centres undefined),inactive,inactive,inactive,inactive,inactive,inactive,16.6 µM (active) and inactive,inactive,–,inactive,–,71 µM (active),–,–,–
O=C(O)c1ccc(C(=O)O)c(C(=O)O)c1,inactive,inactive,inactive,inactive,inactive,inactive,inactive,inactive,inactive,inactive,inactive,inactive,–,–,–
CC(CCl)OP(=O)(OC(C)CCl)OC(C)CCl (centres undefined),inactive,inactive,inactive,inactive,inactive,36.3 µM (active),inactive,35.7 µM (active) and 21.1 µM (active),28.3 µM (active) and 14.9 µM (active),inactive,–,40 µM (active) and 59.5 µM (active),–,–,–
